Source: PubChem BioAssay (Tox21)
Unmarked numbers belong to inactive results. Records with an inconclusive call do not appear. Where a call stands in place of a potency, no number is given. Active and inactive are the calls of the source. Unless noted, calls follow the shape of the dose curve; as a rule, active = well fitted curve in the direction sought with a large enough effect in the repeat runs; inconclusive = weak or mixed curves; inactive = no such curve, though single readings can be large; an effect the other way counts as inactive or inconclusive.

How the values were obtained:
[1] = qHTS assay for small molecule agonists of the p53 signaling pathway (AID 651631; calls by dose curve; also: nearly all actives have a fitted effect of over 15% in size)
Procedure, shortened: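 Fluorescence intensity from cleaved LiveBLAzer B/G substrate (2 h, room temperature) served as the signal. Beforehand, HCT-116 reporter cells bearing p53 response elements were treated 16 h at 37 °C with DMSO-dissolved compounds.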

[2] = qHTS assay for small molecules that induce genotoxicity in human embryonic kidney cells expressing luciferase-tagged ATAD5 (AID 651632); also: nearly all actives have a fitted effect of over 15% in size
Procedure, shortened: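 HEK293T cells carrying a luciferase reporter tagged to ATAD5 were exposed to compound or DMSO vehicle for 16 hr at 37C, 5% CO2. Amplite was added, and after 30 min at room temperature luciferase activity was read as a marker of ATAD5 induction.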

[3] = qHTS assay for small molecule agonists of the p53 signaling pathway - cell viability (AID 651633; calls by dose curve;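 also: p53RE-bla HCT reporter cells with a stable beta-lactamase p53 reporter; series mostly up to about 83 µM; nearly all actives have a fitted effect of over 30% in size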)
Procedure, shortened: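 p53RE-bla cells, seeded at 4,000 per well and rested 5 h at 37 C/5% CO2, received compounds in DMSO for 16 h at 37 C. CellTiter-Glo was then added, and luminescence was read after 30 min at room temperature to gauge cytotoxicity.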

[4] = qHTS assay for small molecules that induce genotoxicity in human embryonic kidney cells expressing luciferase-tagged ATAD5 - cell viability (AID 651634; calls by dose curve; also: nearly all actives have a fitted effect of over 25% in size)
Procedure, shortened: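 HEK293T cells expressing luciferase-tagged ATAD5 were exposed to compound or DMSO for 15.5 hr at 37C, 5% CO2. Viability was then read as live-cell protease activity by CellTiter-Fluor fluorescence after 30 min at 37C.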

[5] = qHTS assay for small molecule disruptors of the mitochondrial membrane potential - cell viability (AID 720634; calls by dose curve;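 also: human HepG2 liver cancer cells; series mostly up to about 83 µM; nearly all actives have a fitted effect of over 20% in size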)
Procedure, shortened: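 HepG2 cells seeded overnight at 37 C, then exposed to compound or DMSO for 1 hr at 37 C, 5% CO2. m-MPI dye added, then CellTiter-Glo for 30 min at room temperature; viability read as ATP luminescence.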

[6] = qHTS assay for small molecule disruptors of the mitochondrial membrane potential (AID 720635); also: potency is read from the fitted curve at half-maximal effect
Procedure, shortened: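 HepG2 cells (2,000/well) attached overnight at 37C, then took compound for 1 hr at 37C, 5% CO2. Mito-MPS dye was added for 30 min; fluorescence was read at 490/535 nm (monomers) and 540/590 nm (aggregates).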

[7] = qHTS assay to test for compound auto fluorescence at 590 nm (red) in HepG2 cells (AID 720674)
Procedure, shortened: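 Intrinsic compound fluorescence in the red window (Ex/Em 540/590 nm) is measured in attached HepG2 cells exposed for 1 hr, DMSO vehicle as baseline, benchmarked to Rose Bengal sodium.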

[8] = qHTS assay to test for compound auto fluorescence at 535 nm (green) in HepG2 cells (AID 720675)
[9] = qHTS assay to test for compound auto fluorescence at 460 nm (blue) in HEK293 cells (AID 720678)
Procedure, shortened: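 Measured: blue fluorescence (Ex 405/Em 460 nm) of compound-treated HEK293 cells, incubated overnight at 37C with 5% CO2 and scaled to triamterene equivalents.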

[10] = qHTS assay to test for compound auto fluorescence at 590 nm (red) in HEK293 cells (AID 720679)
Procedure, shortened: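 Using HEK293 cells at 2,000 per well, the screen added 23 nL of each compound after cell attachment and incubated overnight (37C, 5% CO2). The plate reader then captured red-label fluorescence, Ex/Em 540/590nm.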

Compound	Potency [1]	Potency [2]	Potency [3]	Potency [4]	Potency [5]	Potency [6]	outcome [7]	outcome [8]	Potency [9]	outcome [10]	fluorescence, % of fluorescein control [8]	fluorescence, % of triamterene [9]	fluorescence, % of fluorescent control [10]
N[C@@H](CS)C(=O)O	inactive	inactive	inactive	inactive	inactive	27.7 µM (active)	inactive	inactive	inactive	inactive	–	–	–
CCCCC1CCCCC(=O)O1 (configuration not stated)	inactive	inactive	inactive	inactive	inactive	inactive	inactive	inactive	inactive	inactive	–	–	–
OCCN1C[C@H](O)[C@@H](O)[C@H](O)[C@H]1CO	inactive	inactive	inactive	inactive	inactive	inactive	inactive	–	inactive	inactive	–	–	–
C=CCSCC1Nc2cc(Cl)c(S(N)(=O)=O)cc2S(=O)(=O)N1 (configuration not stated)	inactive	inactive	inactive	inactive	inactive	inactive	inactive	inactive	inactive	inactive	–	–	–
C=CCOc1nc(OCC=C)nc(OCC=C)n1	inactive	inactive	inactive	inactive	inactive	inactive	inactive	–	inactive	inactive	–	–	–
CC(=O)N[C@@H](CCC(N)=O)C(=O)O	inactive	inactive	inactive	inactive	inactive	inactive	inactive	–	inactive	inactive	–	–	–
CCCCCCCCCCCl	inactive	inactive	inactive	inactive	inactive	inactive	inactive	inactive	–	–	–	–	–
CCCCCCCCCCCCI	inactive	inactive	inactive	inactive	inactive	inactive	inactive	inactive	–	inactive	–	–	–
CC(C)(C)OC(=O)N1C[C@@H](F)C[C@H]1C(=O)O	inactive	inactive	inactive	inactive	inactive	inactive	inactive	inactive	–	inactive	–	–	–
COCc1ccc(COC)cc1	inactive	inactive	inactive	inactive	inactive	inactive	inactive	inactive	inactive	inactive	–	–	–
O=C(O)/C=C/c1ccc(/C=C/C(=O)O)cc1	inactive	inactive	inactive	inactive	inactive	inactive	inactive	inactive	inactive	inactive	–	–	–
CC(C)[N+](C)(C)CC(O)COc1cccc2ccccc12 (configuration not stated)	inactive	inactive	inactive	inactive	inactive	inactive	inactive	inactive	inactive	inactive	–	–	–
CC(C)=CCC/C(C)=C/C(=O)O	inactive	inactive	inactive	inactive	inactive	inactive	inactive	inactive	inactive	inactive	–	–	–
CN(C)CCn1nnnc1SCC1=C(C(=O)O)N2C(=O)[C@@H](NC(=O)Cc3csc(N)n3)[C@H]2SC1	inactive	inactive	inactive	inactive	inactive	inactive	–	–	–	–	-0.0016% [at 18.6 µM]	0.477% [at 18.6 µM]	-0.137% [at 18.6 µM]
NC(=O)c1ncn([C@@H]2O[C@H](CO)[C@@H](O)[C@H]2O)c1O	inactive	inactive	inactive	inactive	inactive	inactive	inactive	inactive	inactive	inactive	–	–	–
CC(C)(O)C(=O)c1ccc(OCCO)cc1	inactive	inactive	inactive	inactive	inactive	inactive	inactive	inactive	inactive	inactive	–	–	–
O=C1OC(=O)c2cc([N+](=O)[O-])ccc21	inactive	inactive	inactive	inactive	inactive	inactive	inactive	inactive	inactive	–	–	–	–
O=S(=O)(O)c1ccccc1O	inactive	inactive	inactive	inactive	inactive	inactive	inactive	inactive	inactive	inactive	–	–	–
CCCCCCCCCCCCCCCCCCOCC(O)CO (configuration not stated)	inactive	inactive	inactive	inactive	inactive	inactive	inactive	inactive	inactive	–	–	–	–
CCCCCCCCCCCCCCCCCC(=O)OCCCCCCCCCCCCCC(C)C	inactive	inactive	inactive	inactive	inactive	inactive	inactive	–	inactive	inactive	–	–	–
N#CCc1ccccc1[N+](=O)[O-]	inactive	inactive	inactive	inactive	inactive	inactive	inactive	inactive	inactive	inactive	–	–	–
CCO[Si](C)(OCC)OCC	inactive	inactive	inactive	inactive	inactive	inactive	inactive	–	inactive	inactive	–	–	–
CCCc1ccc(N)cc1	inactive	inactive	inactive	inactive	inactive	inactive	inactive	inactive	inactive	inactive	–	–	–
C=C(C)C1CC=C(C)C(O)C1 (configuration not stated)	inactive	inactive	inactive	inactive	inactive	inactive	inactive	inactive	–	inactive	–	–	–
